# Results published in paper PMC4242493, “Sequence specificity incompletely defines the genome-wide occupancy of Myc”.
# Over roughly 33,000 sequences, “normalized occupancy” has its median near 0.075; the highest 2% begin near 0.095. The list comes from a sample in which the highest values are over-represented; it also holds similar and randomly drawn sequences.
# Molecular target: MaxL homodimer (Homo sapiens, UniProt P61244 1-160)
# Assay: universal protein-binding microarray (PBM); PBS-based mixture, 10 nM His-tagged protein dimer, 2% milk, 200 ng/uL BSA, 50 ng/uL salmon testes DNA, 0.02% TX-100; detection with Alexa 488 anti-His antibody;; high values mean tight binding
# Conditions: protein: recombinant; tags: C-terminal His-tag (pET21a); chain copies: 2; dsDNA, one strand shown
# Procedure, shortened: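 Agilent 4 x 44 K arrays carrying the 'all 10-mer' universal design were incubated with His-tagged protein dimer at 10 nM. Protein that bound was tagged using fluorophore-conjugated anti-His antibody at 10 ng/μL, and a GenePix 4400A scanned the arrays to give an intensity for every 8-mer. Each binding occupancy value expresses an intensity relative to the top-ranked intensity.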
# MaxL homodimer, sequence (P61244 whole entry): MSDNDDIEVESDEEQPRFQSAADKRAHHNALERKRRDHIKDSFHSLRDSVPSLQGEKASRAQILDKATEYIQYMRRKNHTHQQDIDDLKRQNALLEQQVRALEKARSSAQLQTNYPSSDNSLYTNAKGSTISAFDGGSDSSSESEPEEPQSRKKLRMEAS
row,Sequence,binding signal
1,AAGAATTG,0.0747 normalized occupancy
2,ATTGAGAG,0.0765 normalized occupancy
3,AGTCATGC,0.096 normalized occupancy
4,ATTCCACA,0.0794 normalized occupancy
5,GGTACCCA,0.0727 normalized occupancy
6,CAAACCTC,0.0765 normalized occupancy
7,ATCCATGC,0.0942 normalized occupancy
8,CTGTGCAC,0.0869 normalized occupancy
9,AACATACG,0.0835 normalized occupancy
10,ACACATTG,0.102 normalized occupancy
11,ACGCGTGC,0.13 normalized occupancy
12,ATGCCAAA,0.0777 normalized occupancy
13,CGATGTGC,0.0807 normalized occupancy
14,AACGCGCA,0.078 normalized occupancy
15,ATTCCGAC,0.0732 normalized occupancy
16,ATCATGCA,0.0894 normalized occupancy
17,AATGCGGG,0.0799 normalized occupancy
18,GAGCGTGC,0.0887 normalized occupancy
19,ACATGGAT,0.101 normalized occupancy
20,ATGTGAGG,0.0857 normalized occupancy
21,CGATGCTC,0.0773 normalized occupancy
22,ACCGGTAG,0.0719 normalized occupancy
23,AATGGGGA,0.0809 normalized occupancy
24,GTTCTAGA,0.0745 normalized occupancy
25,AAGGTTTA,0.0757 normalized occupancy
26,AACAAGAA,0.0753 normalized occupancy

row,Sequence,binding signal
1,ATATGCCG,0.0773 normalized occupancy
2,ATTCTATG,0.0827 normalized occupancy
3,GCATGGAC,0.0979 normalized occupancy
4,ACGATCAA,0.0748 normalized occupancy
5,TCAACTAA,0.0725 normalized occupancy
6,AAACATGA,0.0907 normalized occupancy
7,CCATGTCC,0.0824 normalized occupancy
8,ATGTACGA,0.0873 normalized occupancy
9,ATACACGG,0.0846 normalized occupancy
10,AAAGTGGT,0.0721 normalized occupancy
11,GGTCTTAA,0.075 normalized occupancy
12,AGAGCGTG,0.0963 normalized occupancy
13,CGCCCCCC,0.0791 normalized occupancy
14,CTTTCCAA,0.0733 normalized occupancy
15,ACCACCTA,0.082 normalized occupancy
16,AATCATCC,0.083 normalized occupancy
17,CCCTTATA,0.0809 normalized occupancy
18,AAGCGTGC,0.104 normalized occupancy
19,AATACACG,0.0912 normalized occupancy
20,GAGTGAGA,0.0795 normalized occupancy
21,GCATGAGA,0.0947 normalized occupancy
22,CTCAACCC,0.072 normalized occupancy
23,CTAGCTCA,0.0759 normalized occupancy
24,ATGAGCCC,0.0757 normalized occupancy
25,TCATTGCA,0.0829 normalized occupancy
26,CATATGGC,0.0994 normalized occupancy

row,Sequence,binding signal
1,CAGAAGAC,0.0718 normalized occupancy
2,AAATGCAT,0.079 normalized occupancy
3,CATTTTAC,0.0853 normalized occupancy
4,CGCGTTTC,0.0778 normalized occupancy
5,AATGCATT,0.0797 normalized occupancy
6,AGCATTGA,0.0777 normalized occupancy
7,CAGCACAC,0.0857 normalized occupancy
8,CGGTCTCA,0.0736 normalized occupancy
9,CCCGTGGC,0.0811 normalized occupancy
10,CCATGTAG,0.0836 normalized occupancy
11,CACTTCAG,0.0728 normalized occupancy
12,CCTGCGCA,0.0738 normalized occupancy
13,AAATGCGC,0.0749 normalized occupancy
14,CCGTGATA,0.0782 normalized occupancy
15,ACCACACT,0.0849 normalized occupancy
16,CCATGCGG,0.145 normalized occupancy
17,AGGCATGC,0.1 normalized occupancy
18,GGCATGAA,0.081 normalized occupancy
19,GATGCTAC,0.081 normalized occupancy
20,AGCATCTC,0.0746 normalized occupancy
21,ACATGGAC,0.0847 normalized occupancy
22,TACGAGGA,0.0793 normalized occupancy
23,ATGCCAAC,0.0785 normalized occupancy
24,AAGCGTTG,0.076 normalized occupancy
25,CTCATGCA,0.0963 normalized occupancy
26,CACGCTCG,0.0939 normalized occupancy

row,Sequence,binding signal
1,TCGTGGAA,0.0835 normalized occupancy
2,CCCGTGCA,0.0874 normalized occupancy
3,CTGCGTGC,0.0861 normalized occupancy
4,CCCGTGTA,0.0861 normalized occupancy
5,CATGCCAA,0.0927 normalized occupancy
6,CATGAGGC,0.109 normalized occupancy
7,CATGCATA,0.0989 normalized occupancy
8,AACAATAC,0.076 normalized occupancy
9,CATCGTGC,0.0886 normalized occupancy
10,AACATTTA,0.0795 normalized occupancy
11,AAACATCC,0.0762 normalized occupancy
12,AATGTGAA,0.0782 normalized occupancy
13,AACATACC,0.086 normalized occupancy
14,CTGCACGA,0.0824 normalized occupancy
15,ATGTTGCA,0.0888 normalized occupancy
16,CCGTACAC,0.0886 normalized occupancy
17,ACAGCGTC,0.0731 normalized occupancy
18,CCCATAAG,0.0856 normalized occupancy
19,GACATGGC,0.0801 normalized occupancy
20,CACACGCA,0.0865 normalized occupancy
21,CTAATGTA,0.078 normalized occupancy
22,CATGCTGA,0.112 normalized occupancy
23,AGCTCCAA,0.0722 normalized occupancy
24,ACCAAGCG,0.0722 normalized occupancy
25,TCTGTTAA,0.0739 normalized occupancy
26,CAGGCTGA,0.0746 normalized occupancy

row,Sequence,binding signal
1,GGGCGTGA,0.0932 normalized occupancy
2,AGAATGGC,0.0756 normalized occupancy
3,ATCACATG,0.158 normalized occupancy
4,GCATCACA,0.0871 normalized occupancy
5,CGCGTGAA,0.105 normalized occupancy
6,CTTGGTCC,0.0723 normalized occupancy
7,CCCACGCG,0.148 normalized occupancy
8,AAAATTAG,0.0735 normalized occupancy
9,AGGCTACA,0.0725 normalized occupancy
10,GCCACGCA,0.0915 normalized occupancy
11,AGCATCCT,0.0767 normalized occupancy
12,ACCCACAT,0.0932 normalized occupancy
13,CCGTGGCA,0.077 normalized occupancy
14,CACACGAA,0.0853 normalized occupancy
15,AAGCATGT,0.0997 normalized occupancy
16,ATGGCTGC,0.0809 normalized occupancy
17,ACGACGTC,0.0746 normalized occupancy
18,CGATTAAG,0.0743 normalized occupancy
19,ATGTGTGG,0.0891 normalized occupancy
20,ATACACGA,0.0889 normalized occupancy
21,AGAGATTC,0.0757 normalized occupancy
22,AGCAGATC,0.077 normalized occupancy
23,TCGTGAGA,0.0809 normalized occupancy
24,AGCGCACG,0.0877 normalized occupancy
25,CGTGGTCA,0.102 normalized occupancy
26,AACGCCTG,0.0733 normalized occupancy

row,Sequence,binding signal
1,CTATGCAC,0.0874 normalized occupancy
2,GCATAGCC,0.0775 normalized occupancy
3,ACTCGTGA,0.0957 normalized occupancy
4,AAGTGATG,0.0756 normalized occupancy
5,AACACATT,0.0903 normalized occupancy
6,CCCATCTA,0.0745 normalized occupancy
7,AGAGCGAG,0.0719 normalized occupancy
8,TAAGTACA,0.0831 normalized occupancy
9,ACGTGATA,0.11 normalized occupancy
10,GCGTGCAC,0.109 normalized occupancy
11,GGAATAAA,0.0741 normalized occupancy
12,GACAAGAA,0.0761 normalized occupancy
13,CCCATGGG,0.0962 normalized occupancy
14,ATAAGTAA,0.0793 normalized occupancy
15,ACCCACCG,0.0804 normalized occupancy
16,CGGGGGCA,0.0747 normalized occupancy
17,CATGTGAG,0.128 normalized occupancy
18,GACATTGC,0.0757 normalized occupancy
19,AGCGTGGC,0.108 normalized occupancy
20,GTCGCGCA,0.0729 normalized occupancy
21,GTGGACGA,0.0753 normalized occupancy
22,ACCGTCCA,0.0727 normalized occupancy
23,GCGCACGA,0.093 normalized occupancy
24,TAAGAGTA,0.0797 normalized occupancy
25,ACACGCAC,0.0931 normalized occupancy
26,CAGCGTGA,0.104 normalized occupancy

row,Sequence,binding signal
1,ATGTGTTG,0.0905 normalized occupancy
2,GCGTGGGA,0.125 normalized occupancy
3,TTAGTAAA,0.0726 normalized occupancy
4,ATATGGCA,0.098 normalized occupancy
5,CGTTTAGA,0.0747 normalized occupancy
6,GCCTACAA,0.075 normalized occupancy
7,ACATGTGA,0.166 normalized occupancy
8,CCCCACGG,0.0843 normalized occupancy
9,AGGTGTAC,0.0803 normalized occupancy
10,CCGTGGAC,0.0739 normalized occupancy
11,AACGTGAA,0.0849 normalized occupancy
12,ACGTGCAC,0.113 normalized occupancy
13,GATAGTGC,0.0782 normalized occupancy
14,ATGAAGGG,0.0755 normalized occupancy
15,TCTTGTAA,0.0718 normalized occupancy
16,GCGTGGAC,0.0976 normalized occupancy
17,AGAGGCGA,0.0756 normalized occupancy
18,CACGTCCG,0.0797 normalized occupancy
19,CAACCTAA,0.0744 normalized occupancy
20,AAAATTGA,0.0757 normalized occupancy
21,ACGTGGTA,0.115 normalized occupancy
